# PLC-gamma1 inh: inhibitors of human phospholipase C gamma1; P19174; purified PLC-gamma1, fluorogenic substrate, fluorescence; 370,000 compounds, 0.84% hits; inhibition, % at 12.2 µM; in the data active = inhibition above about 9.5%
# ADAM10 inh: ADAM10 inhibition, QFRET primary screen | O14672 | recombinant ADAM10, EDANS/DABCYL FRET peptide cleavage, 3 h | inhibition, % at 7 µM | 370,000 compounds, 0.62% hits | AID 720582;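 active = inhibition above a per-campaign cutoff equal to the mean of compounds falling between control-based bounds plus 3 SD, cut at about 20% in these data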
# Target sequence (O14672 214-748 limits assumed): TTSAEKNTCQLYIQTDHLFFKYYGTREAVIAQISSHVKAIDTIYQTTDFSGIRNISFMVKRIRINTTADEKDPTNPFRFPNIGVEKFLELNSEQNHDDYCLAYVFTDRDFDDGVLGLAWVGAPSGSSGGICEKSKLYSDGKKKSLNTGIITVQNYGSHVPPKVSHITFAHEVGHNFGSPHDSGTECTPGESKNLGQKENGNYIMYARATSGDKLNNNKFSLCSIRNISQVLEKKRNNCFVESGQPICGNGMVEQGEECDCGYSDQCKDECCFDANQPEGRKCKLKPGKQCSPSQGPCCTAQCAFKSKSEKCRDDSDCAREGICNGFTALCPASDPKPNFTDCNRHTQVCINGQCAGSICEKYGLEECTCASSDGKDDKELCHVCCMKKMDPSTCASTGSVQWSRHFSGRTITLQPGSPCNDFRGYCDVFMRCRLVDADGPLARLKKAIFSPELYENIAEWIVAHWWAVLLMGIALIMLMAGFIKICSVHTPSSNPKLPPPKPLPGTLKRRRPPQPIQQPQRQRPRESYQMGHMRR
# HGIII-sPLA2 inh: Blocks human group III sPLA2 activity; inhibition, % at 12.2 µM; QFRET BODIPY PC-A2 liposome hydrolysis, fluorescence; 370,000 compounds, 0.56% hits; AID 743126;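 active = inhibition above mean plus 3 SD of compounds lying within the high and low control bounds, cut at about 19% in these data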
# PLC-beta3 inh: blocks human PLC-beta3 enzyme activity; Q01970; Purified PLC-beta3, fluorogenic substrate, fluorescence; inhibition, % at 12.2 µM; 370,000 compounds, 0.18% hits; in the data active = inhibition above about 11%
# ADAM17 inh: inhibitors of human ADAM17; recombinant ADAM17, EDANS/DABCYL FRET peptide cleavage; P78536; 370,000 compounds, 0.83% hits; inhibition, % at 6.95 µM;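 active = inhibition above the mean of compounds lying between control limits plus 3 SD, set per campaign, cut at about 8.5% in these data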
# proKLK7 act: activates the human kallikrein-7 zymogen; P49862; purified proKLK7, EDANS-DABCYL substrate fluorescence; 100% is mature enzyme control, 0% vehicle; activation, % at 7 µM; 370,000 compounds, 0.9% hits; AID 652039;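 active = activation above the mean of all tested compounds plus 3 SD, computed per campaign excluding outliers beyond control limits, cut at about 13% in these data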
# proKLK7 act conf: proKLK7 activation, confirmation; purified proKLK7, EDANS-DABCYL substrate fluorescence; scaled: vehicle 0, mature enzyme 100; 3,200 compounds, 68% hits; AID 686949; shares compounds with proKLK7 act; activation, % at 7 µM;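 active = activation, as change over the incubation, above the mean of all tested compounds plus 3 SD, cut at about 13% in these data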
# EDANS-DABCYL int: optically interferes with EDANS-DABCYL signal, flagging KLK7 hits; AID 686952; shares compounds with proKLK7 act; 3,200 compounds, 80% hits; activation, % at 7 µM; EDANS-DABCYL substrate fluorescence interference, no enzyme, 4 h; solvent 0%, active enzyme control 100%;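 active = activation above the all-compound mean plus 3 SD, ignoring values outside control-based bounds, cut at about 4.8% in these data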;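 note: value is the 4 h activation minus the activation read at time zero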
# EDANS interf: counter-screen for kallikrein-7 activators: EDANS-DABCYL interference, dose response | EDANS-DABCYL peptide fluorescence interference, no enzyme | 250 compounds, 20% hits | EC50, µM | shares compounds with proKLK7 act;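 active = compounds that raise the fluorescence signal in this interference counterscreen, with EC50 at or below 10 µM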;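 note: intact quenched peptide substrate alone read at 355 nm excitation and 520 nm emission; signal is fluorescence gain from T0 to T4 after four hours at room temperature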
# Numbers stand for hits; i = inactive; nt = no result given. Hits are enriched below; roughly 3.4% of the tested compounds scored in any of these assays.
SMILES,PLC-gamma1 inh,ADAM10 inh,HGIII-sPLA2 inh,PLC-beta3 inh,ADAM17 inh,proKLK7 act,proKLK7 act conf,EDANS-DABCYL int,others
COC(=O)C1CN(Cc2ccc(Cl)cc2)CCS(=O)(=O)N1Cc1cn(Cc2ccc(C)cc2)nn1 (stereo not given),i,i,i,i,i,i,nt,nt,
CC(=O)Oc1ccc2c(=O)c(-c3ccccc3)coc2c1,i,i,i,i,i,90,274,247,
CCOc1ccccc1-c1cnc(NC)cn1,i,i,i,i,i,15,31,28,
CC1CCCCN1Cc1c(O)ccc2c(=O)c(-c3ccccc3)coc12 (stereo not given),i,i,i,i,i,34,71,69,
O=C(O)CCC(=O)c1ccc(-c2ccccc2)cc1,i,i,i,i,i,i,nt,nt,
N#Cc1nc(COc2ccc(Br)cc2)oc1N1CCCCCC1,i,i,i,i,i,i,nt,nt,
COc1cccc(CC(=O)NCC2CCN(C(=O)C(=O)c3cccs3)CC2)c1,i,i,i,i,i,i,nt,nt,
c1ccc(CCNc2ccnc3cc4ccccc4cc23)cc1,i,i,i,i,i,32,i,i,
COC(=O)CC(=O)CSc1nc(C)cc(C)c1C#N,i,i,i,i,i,20.4,93.0,91.3,
CCCCN(CC)CCNC(=S)Nc1ccc2nc(N3CCN(C)CC3)cc(C)c2c1,i,i,i,i,i,i,nt,nt,
Cc1ccc(-c2nc(C)sc2CC(=O)OCC(=O)Nc2cccc([N+](=O)[O-])c2)cc1,i,i,i,i,i,i,nt,nt,
CCOc1ccc(CCNC(=O)COC(=O)c2nccnc2N)cc1OCC,i,i,i,i,i,30,63,55,
COc1ccccc1/C=C(/C(=O)OCC(=O)Nc1ccccc1C)c1ccccc1,i,i,i,i,i,i,nt,nt,
CCn1cc(C(=O)N2CCN(Cc3ccc(C)cc3)CC2)c(=O)c2ccc(C)nc21,i,i,i,i,i,i,nt,nt,
N#Cc1cccc(NC(=O)OC2CC3CC2[C@H]2CCCCN2C3)c1 (stereo not given in full),i,i,i,i,i,i,nt,nt,
CCNc1nc(Cl)nc(NCc2ccccc2)n1,i,i,i,i,i,i,nt,nt,
O=C(COC(=O)CCc1nc2ccccc2s1)Nc1ccc(S(=O)(=O)N2CCOCC2)cc1,i,i,i,i,i,i,nt,nt,
COC(=O)[C@]12C[C@H](CC(=O)N3CCN(C(=O)C4CC4)CC3)C(=O)N(Cc3ccco3)C1=C[C@H](COCc1ccccc1)O[C@@H]2C,i,i,i,i,i,i,nt,nt,
Cc1ccc(S(=O)(=O)NC(C(=O)Oc2ccc3c(C(F)(F)F)cc(=O)oc3c2)c2ccccc2)cc1 (stereo not given),i,i,i,i,i,48,55,73,
CC1CCN(C(=O)CN2c3cccc4cccc(c34)S2(=O)=O)CC1,i,i,i,i,i,18,i,7.1,
Fc1cccc(Cl)c1Cn1ncc2ccccc21,i,i,i,i,i,i,nt,nt,
O=C(NCc1ccccc1F)C1CCC(CNS(=O)(=O)c2cccc3cccnc23)CC1 (stereo not given),i,i,i,i,i,i,nt,nt,
COc1ccc(S(=O)(=O)n2c(C)nc3ccccc32)cc1C,i,i,i,i,i,i,nt,nt,
C/C(=N\NC(=O)CNc1cccc2ccccc12)c1ccccc1,i,i,i,i,i,46.1,i,i,
CCC(Oc1ccc2c(c1)C(=O)CC(C)(C)O2)C(=O)NCCN1CCCCCC1 (stereo not given),i,i,i,i,i,129,49,44,
SMILES,PLC-gamma1 inh,ADAM10 inh,HGIII-sPLA2 inh,PLC-beta3 inh,ADAM17 inh,proKLK7 act,proKLK7 act conf,EDANS-DABCYL int,others
c1cc(-c2ccsc2)n2cnnc2c1,i,i,i,i,i,i,nt,nt,
COC(=O)C1CN(C2CC2)CCS(=O)(=O)N1Cc1cn(Cc2ccc(C)cc2)nn1 (stereo not given),i,i,i,i,i,i,nt,nt,
COc1c2ccoc2nc2c(OC)c(OCC(O)C(C)(C)O)ccc12 (stereo not given),i,i,i,i,i,21.8,40.8,38.9,
O=c1oc2ccccc2cc1-c1nc2ccccc2o1,i,i,i,i,i,89,74,86,
CCc1cc(=O)oc2c3c(cc(OCC(=O)NCc4cccnc4)c12)OC(C)(C)CC3,i,i,i,i,i,17.9,i,i,
Cc1cc(C)c2c(N)c(C(=O)Nc3ccccc3Br)sc2n1,i,i,i,i,i,179,124,56,
CCc1ccc(CN(C)C(=O)c2cc(COc3cc(C)c(Cl)c(C)c3)on2)nc1,i,i,i,i,i,i,nt,nt,
O=C1C(C2=NC(c3ccccn3)C3C(=O)N(c4ccccc4)C(=O)C23)=C(O)c2ccccc21 (stereo not given),i,i,i,i,i,24,i,i,
COCCNC(=O)C(=O)c1c(-c2ccccc2)[nH]c2ccccc12,i,i,i,i,i,i,nt,nt,
CC1CCCCC1NC(=O)CN1c2cccc3cccc(c23)S1(=O)=O (stereo not given),i,i,i,i,i,i,nt,nt,
O=C(OCC(=O)N1CCCC1=O)c1cc(Cl)ccc1O,i,i,i,i,i,32,32,32,
CCC1CCCCN1C(=O)n1ncc(C(O)(c2ccccc2)c2ccccc2)n1 (stereo not given),i,i,i,i,i,nt,nt,nt,
O=C(Nc1ccc(F)cc1)OCc1cn(Cc2cccc(Cl)c2)nn1,i,i,i,i,i,i,nt,nt,
CCCCNC(=O)C[C@@H]1C(=O)N(Cc2ccc(OC)cc2)/C2=C/CCCCC[C@@]21C(=O)OCC,i,i,i,i,i,i,nt,nt,
CCOC(=O)c1nn(-c2ccccc2)c(C(=O)OCC)c1N,i,i,i,i,i,18,i,11,
COC(=O)C1CN(Cc2cn(CCOC(C)=O)nn2)CCS(=O)(=O)N1Cc1ccccc1 (stereo not given),i,i,i,i,i,i,nt,nt,
